87 compounds from PubChem BioAssay AID743126 (The Scripps Research Institute Molecular Screening Center, 2013) can be followed below.

Among all 370,000 compounds or so, about 2,100 (0.57%) were called active.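 The calls were made as follows: active = inhibition above mean plus 3 SD of compounds lying within the high and low control bounds (cut at about 19% in these data); inactive = the rest.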 Shown is part of a subset that was picked to be rich in actives.

The inhibition is the drop in the measured response relative to a control, in per cent.

Chain of Group 3 secretory phospholipase A2 (Homo sapiens) (Q9NZ20 whole entry, looked up): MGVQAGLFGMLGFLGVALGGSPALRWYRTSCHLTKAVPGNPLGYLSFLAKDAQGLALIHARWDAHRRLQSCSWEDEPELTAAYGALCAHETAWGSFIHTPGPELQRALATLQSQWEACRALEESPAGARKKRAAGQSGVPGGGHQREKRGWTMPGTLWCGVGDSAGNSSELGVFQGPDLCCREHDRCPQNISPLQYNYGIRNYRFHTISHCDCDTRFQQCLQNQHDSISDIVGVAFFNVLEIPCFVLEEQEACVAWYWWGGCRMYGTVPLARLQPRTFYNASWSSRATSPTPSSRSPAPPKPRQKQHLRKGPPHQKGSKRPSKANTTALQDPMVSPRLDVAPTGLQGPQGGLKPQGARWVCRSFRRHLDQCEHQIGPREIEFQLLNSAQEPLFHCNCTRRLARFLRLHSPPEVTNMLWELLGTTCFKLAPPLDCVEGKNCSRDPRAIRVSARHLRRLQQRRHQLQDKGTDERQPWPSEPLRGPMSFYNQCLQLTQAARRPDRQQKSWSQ

The assay has as its target Group 3 secretory phospholipase A2 (Homo sapiens) (UniProt Q9NZ20). Nature of the assay: HGIII-sPLA2 enzyme inhibition – biochemical, QFRET, BODIPY PC-A2 liposome substrate, primary screen (AID 743126).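 Also: 0% = median of test compound wells and 100% = no enzyme DMSO wells.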 The note with it: QFRET BODIPY PC-A2 liposome hydrolysis, fluorescence; at 12.2 µM; active compounds read high.
As for `CC[C@]1(O)CC2CN(CCc3c([nH]c4ccccc34)[C@@](C(=O)OC)(c3cc4c(cc3OC)N(C=O)[C@H]3[C@@](O)(C(=O)OC)[C@H](OC(C)=O)[C@]5(CC)C=CCN6CC[C@]43[C@@H]65)C2)C1` (some centres not stated), the inhibition is 13.5% (inactive).
For `Cc1nnc(Sc2nc3c(c(=O)[nH]c(=O)n3C)n2Cc2ccccc2)s1`, the inhibition was 19.7% (active).
As for `S=c1[nH]nc(-c2ccco2)n1/N=C/c1ccccc1`, the inhibition is 19.3% (active).
Turning to `COc1cccc(NC(=O)CCNS(=O)(=O)c2ccc3c(c2)oc(=O)n3C)c1`, the inhibition was 5.16% (inactive).
Take `Cc1ccc(C2Nc3ccccc3C(=O)N2CCN2CCNC2=O)cc1` (configuration not stated): the inhibition was 19.3% (active).
The figure for `c1coc(CCNc2ncnc3ccc(-c4ccc5c(c4)OCO5)cc23)c1` is -19.4% (inactive).
Regarding `O=S(=O)(NC(=S)Nc1ccccc1)c1ccc(F)cc1`, the inhibition is -1.06% (inactive).
`CC(=O)Nc1ccc(Oc2ccc3c(c2)C(=O)NC3=O)cc1`: the inhibition is 1.41% (inactive).
For `CN1C[C@]2(C=C3CCCCC3n3c(=O)n(-c4ccccc4)c(=O)n32)N=C1NC(=O)c1ccccc1` (some centres not stated), the inhibition is -6.07% (inactive).
With `NC(=O)C1(Nc2ccc(-c3ccccc3)cc2)CCCC1`, the inhibition was 0.79% (inactive).
Regarding `O=C(COc1ccc(S(=O)(=O)NCc2ccccc2)cc1)N1CCOCC1`, the inhibition was 20.9% (active).
Regarding `COc1cccc(Nc2nnc(SCC(=O)N3CC(C)OC(C)C3)s2)c1` (configuration not stated), the inhibition is 13.8% (inactive).
On to `COc1ccc2c(c1)c(=Cc1ccc(N(C)C)cc1)c1cc(-c3ccccc3)[n+](C)n12`, for which the inhibition was 31.7% (active).
`Cc1ccc(-c2nnc(SCC(=O)Nc3ccc(Oc4ccccc4)cc3)n2Cc2ccco2)cc1`: the inhibition is -6.88% (inactive).
In the case of `Cc1ccc(CSc2nnc(SCC(=O)NN=Cc3cc(Br)ccc3F)s2)cc1`, the inhibition was 8.12% (inactive).
For the compound `Oc1ccc2ccccc2c1N=Nc1nccs1`, the inhibition is 19.4% (active).
Turning to `Cc1cccc(C(=O)Nc2c(-c3ccc(F)cc3)nc3ncccn23)c1`, the inhibition was -0.59% (inactive).
In the case of `O=S(=O)(Nc1ccccn1)c1cccc(S(=O)(=O)c2ccc(Cl)cc2)c1`, the inhibition is -7.39% (inactive).
For `COc1ccc(-c2ccc(Nc3ccc(S(=O)(=O)N4CCCC4)cc3)nn2)cc1OC` the value was 27.2% (active); for `Cc1ccc(C(=O)CSc2nc3ccccc3c(=O)n2N)o1`, -0.69% (inactive).
For `CC(C)c1ccc(Nc2nnc(SCC(=O)c3nnc(-c4ccccc4)o3)s2)cc1` the value was 22.6% (active); for `COC(=O)c1cccnc1NC(=S)NC(C)C`, 11.5% (inactive).
As to `C=CCN(C)CC#Cc1ccccc1`, the inhibition is 6.96% (inactive).
`Cc1ccc2[nH]c(C(=O)O)c(NC(=O)c3ccccc3[N+](=O)[O-])c2c1`: the inhibition was -10.3% (inactive).
`O=C1C(=O)N(Cc2ccc(-c3ccsc3)cc2)c2ccc(OC(F)(F)F)cc21`: the inhibition is 26% (active).
For `C=CC[n+]1c(-c2ccc(C)cc2)csc1NNC(=O)Nc1ccccc1`, the inhibition was 2.33% (inactive).
The figure for `Cc1nn(CCOc2ccccc2)c(=O)n1-c1ccccc1F` is 3.1% (inactive); for `CC(=O)Oc1ccc2c(c1)C(=O)c1ccccc1C2=O` it is 20.7% (active).
As to `O=C(NN1C(=O)C2CCCCC2C1=O)c1ccco1` (configuration not stated), the inhibition is -6.36% (inactive).
`CCC[C@H]1C(=O)CC[C@@]23CCCN2C(=O)CCC[C@@H]13`: the inhibition is 9.16% (inactive).
For `CN(C(=O)CSc1nnc(Nc2ccccc2)s1)C1CCS(=O)(=O)C1` (configuration not stated), the inhibition is -0.8% (inactive).
In the case of `COC(=O)C[C@@H]1CC[C@@H]2[C@@H](COc3ccc(NC(=O)Nc4ccc(F)c(F)c4)cc3C(=O)N2C)O1`, the inhibition was -13.5% (inactive).
For the compound `COc1ccc2c(C(C)c3ccc(N)cc3)cn(C)c2c1` (configuration not stated), the inhibition is 9.83% (inactive).
`CCOC(=O)C(=Cc1ccccc1)C(=O)c1ccccc1`: the inhibition was 8.51% (inactive).
In the case of `C=CS(=O)(=O)N(Cc1nnn(Cc2ccccc2)c1Br)[C@H](C(=O)OC)C(C)C`, the inhibition is 4.97% (inactive).
As for `COc1cccc(CNC(=O)CCN2C(=S)NC(C)(C)CC2C)c1` (configuration not stated), the inhibition is 6.8% (inactive).
Take `Cc1cc2cc(CNC(=O)c3cccs3)ccc2[nH]1`: the inhibition was 1.16% (inactive).
For `CC(=O)c1ccc(Nc2nc(C(N)c3ccccc3Cl)cs2)cc1` (configuration not stated), the inhibition was -4.25% (inactive).
The figure for `Cc1ccc(NC(=O)CN(C)Cc2ccc(F)cc2)c([N+](=O)[O-])c1` is -1.08% (inactive); for `C=CCn1c(SCc2ccccc2)nc2c1c(=O)[nH]c(=O)n2C` it is -4.25% (inactive); for `Cc1cccc(N2CCN(C(=O)c3ccccc3NC(=O)C3CCCCC3C(=O)O)CC2)c1` (configuration not stated) it is 7.57% (inactive).
Turning to `O=S1(=O)c2c(cccc2N2CC[C@H](O)C2)O[C@@H]2CCN1C2`, the inhibition was 4.99% (inactive).
Regarding `CCCCNC(=O)c1ccc(-n2c(=S)[nH]c3ccccc3c2=O)cc1`, the inhibition was 4.64% (inactive).
Regarding `O=C(Nc1nc2ccc(Cl)cc2s1)c1cc(-c2ccc(Cl)cc2)nc2ccccc12`, the inhibition is 13.3% (inactive).
Turning to `Cc1cc(=O)[nH]c(SCC(=O)Nc2ccc(F)cc2F)n1`, the inhibition is -0.22% (inactive).
The figure for `CN(CC(=O)Nc1ccc(N2CCOCC2)cc1)CC(=O)Nc1ccccc1[N+](=O)[O-]` is 20.6% (active).
For `Cc1nc2ccc(C(=O)N3CCN(C(=O)C(C)(C)C)CC3)cc2n1C1CCCC1`, the inhibition is 3.1% (inactive).
For `Cc1ccc(C2CC(c3cccc(C)c3)n3nc(N)nc3N2)cc1` (configuration not stated), the inhibition is 25.2% (active).
For `COC(=O)[C@H](C(C)C)N(CCCc1cn(Cc2ccccc2)nn1)S(=O)(=O)c1ccc(F)cc1Br` the value was -15.2% (inactive).
With `CCCC[C@H](C(=O)N(CC)c1ccccc1)[C@@H](O)c1ccc2ccccc2c1`, the inhibition is -3.7% (inactive).
In the case of `CC(C)c1ccc(NC(=S)NC2CC3C=CC2C3)cc1` (configuration not stated), the inhibition is 0.31% (inactive).
Consider `Cc1nc(NC(=O)c2ccc3c(c2)OCCO3)ccc1Br`, for which the inhibition was 4.96% (inactive).
As for `Cc1ccc2c(c1)N(CC(=O)N1CCCc3ccccc31)C(=O)C(C)O2` (configuration not stated), the inhibition is 0.55% (inactive).
On to `COC(=O)c1cccc(Cn2ccc3ccc(-c4ccc5ccn(C(=O)C6CCCCC6)c5c4)cc32)c1`, for which the inhibition is -3.82% (inactive).
As for `CCOc1ccc(Br)cc1S(=O)(=O)Nc1cccc(S(=O)(=O)N(CC)CC)c1`, the inhibition was -8.7% (inactive).
The figure for `CCCCn1c(N)c(N(CCOC)C(=O)c2sc3ccccc3c2Cl)c(=O)[nH]c1=O` is 5.32% (inactive).
The figure for `O=C(NNc1ccccn1)c1ccc(Cl)nc1` is 21.1% (active).
Take `COc1ccc(-n2c(SCC(=O)Nc3ccc(C)c(Cl)c3)nc3ccccc3c2=O)cc1`: the inhibition is 14.2% (inactive).
The figure for `CCCCOc1ccc(CSC(=N)N)cc1[N+](=O)[O-]` is 34.6% (active).
Regarding `O=C(NC1CCCC1)C1CSCCS(=O)(=O)N1Cc1ccccc1` (configuration not stated), the inhibition is 2.48% (inactive).
With `Fc1ccccc1Cc1ccc(Cl)nn1`, the inhibition was 9.12% (inactive).
On to `Oc1ccc(/C=C/c2c(F)cccc2F)c2cccnc12`, for which the inhibition is 16% (inactive).
As to `CCOc1ccc(NS(=O)(=O)c2ccc(C)c(C(N)=O)c2)cc1`, the inhibition was 2.14% (inactive).
Regarding `O=C(O)/C=C/C(=O)NNc1ccc([N+](=O)[O-])cc1`, the inhibition is -1.39% (inactive).
Consider `Cn1c2c(c(=O)n(C)c1=O)C1c3ccccc3OCC1C(C)(C)O2` (configuration not stated), for which the inhibition was 20.6% (active).
For `O=C(CCl)NC1CCCCN(Cc2cccc(C(F)(F)F)c2)C1=O` (configuration not stated) the value was 7.99% (inactive); for `O=C(CSc1nc2sc3c(c2c(=O)n1-c1ccccc1)CCCC3)NN=Cc1ccc(OCc2ccccc2)cc1`, -1.3% (inactive).
As for `COc1ccc(/C=C(/NC(=O)c2ccco2)C(=O)Nc2ccc(C(C)=O)cc2)cc1`, the inhibition was 10.6% (inactive).
For the compound `O=C(COC(=O)c1ccccc1Cl)NC1CCCCCCC1`, the inhibition was 5.22% (inactive).
On to `CC(C)c1cc(N=O)cc(C(C)C)c1O`, for which the inhibition is -42.9% (inactive).
Consider `CCc1cc(-c2n[nH]c(=S)n2CC(C)C)cs1`, for which the inhibition is 19.6% (active).
As to `Cc1ccc(C(=O)Nc2nc(N)n(-c3ccccc3)n2)cc1`, the inhibition is 12.6% (inactive).
With `O=C(Nc1ccc(CSc2ccccc2)cc1)c1ccc(CN2CCOCC2)cc1`, the inhibition was -16.7% (inactive).
`CCOC(=O)[C@]12CCCC3=C1N(CCC3)C(=O)[C@@H](CC(=O)NCc1cccs1)C2`: the inhibition is -0.88% (inactive).
In the case of `CN1C(=O)c2cc(NS(C)(=O)=O)ccc2OC[C@@H]2O[C@@H](CC(=O)NCc3ccc(-c4ccccc4)cc3)CC[C@H]21`, the inhibition was -2% (inactive).
Turning to `O=C(COC(=O)c1ccccn1)NNC(=O)c1ccc(Br)cc1`, the inhibition is -1.11% (inactive).
For `Cc1ccccc1CN1CCCCC(NC(=O)c2cccc(C#N)c2)C1=O` (configuration not stated) the value was 14% (inactive); for `COCCCNC(=O)CNC(=S)N(Cc1cc(OC)c(OC)c(OC)c1)C1CCCC1`, 26.1% (active); for `C=CCn1c(SCC(=O)NC)nnc1C12CC3CC(CC(C3)C1)C2`, 0.19% (inactive).
Regarding `O=C(NCCCNC(=O)NC1CCCCC1)NC1CCCCC1`, the inhibition is 6.47% (inactive).
For `O=C(N/N=C1\CCSC1)c1cc(Cl)ccc1O`, the inhibition was 13.2% (inactive).
`COc1cc(NC(=O)C2CCCN(S(=O)(=O)c3ccc(C(C)(C)C)cc3)C2)cc(OC)c1` (configuration not stated): the inhibition is 2.94% (inactive).
As to `O=C(CSc1nnc(COc2ccccc2)n1-c1ccc(Cl)cc1)Nc1ccc2c(c1)OCO2`, the inhibition is -14.5% (inactive).
Consider `O=C(NNC(=O)C1CCN(c2ncccn2)CC1)c1ccccc1`, for which the inhibition is -1.66% (inactive).
In the case of `COc1cc(OC)cc(-c2nc3nc(C)c(CCC(=O)NCc4ccco4)c(C)n3n2)c1`, the inhibition is 9.12% (inactive).
The figure for `CC(C)c1cc(C(=O)N/N=C/c2ccoc2)c(O)c(C(C)C)c1` is 22.1% (active).
For `O=C(Nc1cc(Cl)cc(Cl)c1)OCCN1CCCC12CCC(c1ccccc1)CC2` (configuration not stated) the value was -8.41% (inactive).
